# “And” between values parts separate entries of the source, which are not always exact repeats. Equal entries are not always repeated. Results filed as inconclusive are left out. A call without a number means that no potency is given here. A number with no mark means an inactive call. The source made the active and inactive calls. Calls follow the shape of the dose curve; as a rule, active = well fitted curve in the direction sought with a large enough effect; inconclusive = small, poorly fitted or top-dose-only effect, or another doubt; inactive = no such curve, though single readings can be large; an effect the other way counts as inactive or inconclusive.
# Assays:
# [1] = target: Cytochrome P450 3A7 (Homo sapiens) (UniProt P24462); test: Cytochrome P450 family 3 subfamily A member 7 (CYP3A7) small molecule antagonists: luciferase biochemical qHTS assay (AID 1963596); also: nearly all actives have a fitted effect of over 40% in size
# Cytochrome P450 3A7 (Homo sapiens), sequence (P24462 whole entry, looked up): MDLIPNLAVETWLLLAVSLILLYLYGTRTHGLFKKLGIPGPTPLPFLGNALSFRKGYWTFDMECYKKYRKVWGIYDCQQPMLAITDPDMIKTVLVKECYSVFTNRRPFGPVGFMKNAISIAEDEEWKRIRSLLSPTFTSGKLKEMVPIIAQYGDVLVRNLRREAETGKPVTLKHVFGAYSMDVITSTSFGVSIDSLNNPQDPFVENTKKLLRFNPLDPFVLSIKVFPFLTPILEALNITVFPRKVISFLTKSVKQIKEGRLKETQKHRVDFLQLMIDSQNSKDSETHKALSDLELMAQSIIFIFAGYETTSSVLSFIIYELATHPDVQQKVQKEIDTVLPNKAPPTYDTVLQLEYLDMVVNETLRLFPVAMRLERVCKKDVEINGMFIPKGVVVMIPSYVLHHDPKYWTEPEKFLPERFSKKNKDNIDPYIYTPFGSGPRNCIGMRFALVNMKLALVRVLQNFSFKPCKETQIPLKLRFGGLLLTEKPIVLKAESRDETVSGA
# In short: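 Enzyme-substrate mix + cpd (DMSO), 10 min RT; + NADPH regen system, 1 h RT; + luciferin detection reagent, 20 min RT; luminescence read. Proluciferin substrate, P450-Glo format, 1536-well qHTS.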
# [2] = Viability qHTS for spleen associated tyrosine kinase inhibitor (SYKi) drug resistant MV4-11 cells (AID 1963824); also: nearly all actives have a fitted effect of over 35% in size
# In short: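 SYK inhibitor-resistant MV4-11 AML cells, 500 per well, added to predispensed compounds and incubated 72 hr at 37 C, 5% CO2. Viability measured by CellTiter-Glo luminescence after 10 min at room temperature.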
# [3] = Quantitative highthroughput screen to assess conditional lethalithy of NOMO1 cells grown in RPMI1640 with untreated serum (RPMI+s) (AID 1963876); also: nearly all actives have a fitted effect of over 35% in size
# In short: (§1)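 Each medium arm—HPLM with 10% dialyzed FBS, or RPMI1640 with 5 mM glucose and 10% untreated or dialyzed FBS—was screened against an 11-point, 3-fold compound titration for 48 h at 37 °C, with CellTiter-Glo luminescence as endpoint.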
# [4] = Quantitative highthroughput screen to assess conditional lethalithy of NOMO1 cells grown in RPMI1640 with dialyzed fetal bovine serum (RPMI+ds) (AID 1963877); also: nearly all actives have a fitted effect of over 30% in size; as to Viability: series mostly up to about 46 µM
# In short: as §1
# [5] = Quantitative highthroughput screen to assess conditional lethalithy of NOMO1 cells grown in Human Plasma-Like Medium with dialyzed fetal bovine serum (HPLM+ds) (AID 1963878); also: nearly all actives have a fitted effect of over 35% in size
# In short: as §1
# [6] = Quantitative highthroughput screen to assess conditional lethalithy of P12 Ichikawa cells grown in Human Plasma-Like Medium with dialyzed fetal bovine serum (HPLM+ds) (AID 1963879); settings: Potency: viability; also: nearly all actives have a fitted effect of over 35% in size; as to Viability: series mostly up to about 46 µM
# In short: as §1
# [7] = Quantitative highthroughput screen to assess conditional lethalithy of P12 Ichikawa cells grown in RPMI1640 with dialyzed fetal bovine serum (RPMI+ds) (AID 1963880); settings: Potency: P12-Ichikawa viability; also: nearly all actives have a fitted effect of over 35% in size
# In short: as §1
# [8] = Quantitative highthroughput screen to assess conditional lethalithy of P12 Ichikawa cells grown in RPMI1640 with untreated serum (RPMI+s) (AID 1963881); settings: Potency: viability; also: nearly all actives have a fitted effect of over 35% in size; as to Viability: series mostly up to about 46 µM
# In short: as §1
# [9] = Quantitative highthroughput screen to assess conditional lethalithy of SEM cells grown in Human Plasma-Like Medium with dialyzed fetal bovine serum (HPLM+ds) (AID 1963882); also: nearly all actives have a fitted effect of over 35% in size; as to Viability: series mostly up to about 46 µM
# In short: as §1
# [10] = Quantitative highthroughput screen to assess conditional lethalithy of SEM cells grown in RPMI1640 with unreated serum (RPMI+s) (AID 1963883); also: nearly all actives have a fitted effect of over 35% in size
# In short: as §1
# [11] = Cellular viability qHTS for adrenocortical cancer (ACC) cell line SW-13 (AID 1963989); settings: SW-13 ACC cells viability, CellTiter-Glo, 48 h; activity (max response): active compounds read low; also: nearly all actives have a fitted effect of over 65% in size;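 as to activity (max response): cells grown in serum-free medium with ITS supplement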
# In short: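 Viability was read as CellTiter-Glo luminescence after 48 h compound treatment (up to 46 uM final) of SW-13 cells grown serum-free; titration curves were fit with a four-parameter logistic model to give IC50 and efficacy.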
# [12] = Cellular viability qHTS for adrenocortical cancer (ACC) cell line NCI-H295R (AID 1963990); also: nearly all actives have a fitted effect of over 60% in size
# In short: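 CellTiter-Glo ATP luminescence, read 48 h after compound addition, measured viability of NCI-H295R adrenocortical cells grown serum-free with ITS. Final concentrations spanned up to 46 uM. Data normalized to DMSO and doxorubicin, fitted for IC50 and maximal response.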
# [13] = Quantitative highthroughput screen to assess conditional lethalithy of SEM cells grown in RPMI1640 with dialyzed fetal bovine serum (RPMI+ds) (AID 1963884); also: nearly all actives have a fitted effect of over 35% in size; as to Viability: series mostly up to about 46 µM
# In short: as §1
# Potency is read from the fitted curve at half-maximal effect.
smiles,measurement,setting,value
Cc1cc2sc(NC(=O)Cc3ccccc3)nc2cc1Cl,Potency,[1],inactive
same,Potency,[2],inactive
Cn1cc(-c2ccc(F)c(C(F)(F)F)c2)nc1C1CCN(c2ncnc3[nH]ncc23)CC1,Potency,[1],inactive
same,Potency,[2],inactive
same,Potency,[3],inactive
same,Potency,[4],inactive
same,Potency,[5],inactive
same,Potency,[6],inactive
same,Potency,[7],inactive
same,Potency,[8],inactive
same,Potency,[9],inactive
same,Potency,[10],inactive
same,activity (max response),[11],13.1%
same,Potency,[12],inactive
FC(F)(F)C(Cl)Br (stereo not drawn),Potency,[1],inactive
same,Potency,[2],inactive
Cc1oc(=O)oc1CN1CCN(c2cc3c(cc2F)c(=O)c(C(=O)O)c2n3C(C)S2)CC1 (stereo not drawn),Potency,[1],inactive
same,Potency,[2],18.6 µM (active)
same,Potency,[3],inactive
same,Potency,[4],inactive
same,Potency,[6],inactive
same,Potency,[7],inactive
same,Potency,[8],inactive
same,activity (max response),[11],4.83% and 4.68%
CNS(=O)(=O)Cc1ccc2[nH]cc(CCN(C)C)c2c1,Potency,[1],inactive
same,Potency,[2],inactive
same,Potency,[3],inactive
same,Potency,[5],inactive
same,Potency,[6],inactive
same,Potency,[7],inactive
same,Potency,[8],inactive
same,Potency,[9],inactive
same,Potency,[10],inactive
same,Potency,[13],inactive
same,activity (max response),[11],3.13%
CC(C)c1noc(N2CCC(COc3ccc(-c4ccc(S(C)(=O)=O)cc4)nc3)CC2)n1,Potency,[1],inactive
same,Potency,[2],5.25 µM (active)
same,Potency,[3],inactive
same,Potency,[4],inactive
same,Potency,[5],inactive
same,Potency,[6],inactive
same,Potency,[7],inactive
same,Potency,[9],inactive
same,activity (max response),[11],-1.34%
same,Potency,[12],inactive
FC(F)(F)c1ccccc1-c1cc(C(F)(F)F)c2nc(C3=NOC4(CCCCC4)C3)[nH]c2c1,Potency,[1],inactive
same,Potency,[2],16.4 µM (active)
Oc1c(Cl)cc(Cl)c2cccnc12,Potency,[1],inactive
same,Potency,[2],8.33 µM (active)
same,Potency,[3],inactive
same,Potency,[5],inactive
same,Potency,[9],16.6 µM (active)
same,Potency,[10],18.7 µM (active)
same,Potency,[13],18.7 µM (active)
same,Potency,[11],3.55 µM (active)
same,Potency,[12],7.94 µM (active)
O=C(O)c1cccnc1,Potency,[1],inactive
same,Potency,[2],inactive
same,Potency,[3],8.33 µM (active)
same,Potency,[4],5.26 µM (active)
same,Potency,[5],3.72 µM (active)
same,Potency,[7],10.5 µM (active)
same,Potency,[9],1.18 µM (active)
same,Potency,[10],2.96 µM (active)
same,Potency,[13],2.96 µM (active)
same,activity (max response),[11],-4.23% and 5.29%
same,Potency,[12],inactive
CN(C)c1nc(NC2CCC(NC(=O)c3ccc(F)c(F)c3)CC2)nc2ccccc12 (stereo not drawn),Potency,[1],inactive
same,Potency,[2],0.82 µM (active)
Cc1cc(=O)oc2cc(O)ccc12,Potency,[1],inactive
same,Potency,[2],inactive
same,Potency,[3],inactive
same,Potency,[4],inactive
same,Potency,[5],inactive
same,Potency,[6],inactive
same,Potency,[7],inactive
same,Potency,[8],inactive
same,Potency,[9],inactive
same,Potency,[10],inactive
same,Potency,[13],inactive
same,activity (max response),[11],-3.93% and 10.3%
same,Potency,[12],inactive
CCOC(=O)N1c2ccc(C(F)(F)F)cc2[C@@H](N(Cc2cc(C(F)(F)F)cc(C(F)(F)F)c2)C(=O)OC)C[C@H]1CC,Potency,[1],inactive
same,Potency,[2],7.42 µM (active)
same,Potency,[3],inactive
same,Potency,[4],inactive
same,Potency,[5],inactive
same,Potency,[6],inactive
same,Potency,[7],inactive
same,Potency,[8],inactive
same,Potency,[9],inactive
same,Potency,[10],inactive
same,Potency,[13],inactive
same,Potency,[12],inactive
CC(C)c1cc2c(N3CCN(C4=NCC(C)(C)S4)CC3)ncnc2s1,Potency,[1],inactive
same,Potency,[2],5.8 µM (active)
C[C@H]1CO[C@@H]2Cn3cc(C(=O)NCc4ccc(F)cc4F)c(=O)c(O)c3C(=O)N12,Potency,[1],inactive
same,Potency,[2],7.31 µM (active)
C#CCC(Cc1cnc2nc(N)nc(N)c2n1)c1ccc(C(=O)N[C@@H](CCC(=O)O)C(=O)O)cc1 (stereo partly drawn),Potency,[1],inactive
same,Potency,[2],0.0021 µM (active)
same,Potency,[3],0.187 µM (active)
same,Potency,[10],0.059 µM (active)
same,Potency,[11],0.0355 µM (active)
same,Potency,[12],0.0158 µM (active)
CCCNc1ccc2ncc(-c3ccc4[nH]ncc4c3)n2n1,Potency,[1],inactive
same,Potency,[2],0.0116 µM (active)
COc1ccccc1-c1ccc(-c2cn(C(=O)N3CCCCC3Cc3ccccc3)nn2)cc1 (stereo not drawn),Potency,[1],inactive
same,Potency,[2],14.6 µM (active)
CN(C)C/C=C/C(=O)Nc1ccc(C(=O)Nc2cccc(Nc3ncc(Cl)c(-c4c[nH]c5ccccc45)n3)c2)cc1,Potency,[1],inactive
same,Potency,[2],10.3 nM (active) and 18.6 nM (active)
same,Potency,[3],0.331 µM (active)
same,Potency,[4],0.263 µM (active)
same,Potency,[5],0.263 µM (active)
same,Potency,[6],0.331 µM (active)
same,Potency,[7],0.331 µM (active)
same,Potency,[8],0.331 µM (active)
same,Potency,[10],0.186 µM (active)
same,Potency,[11],0.282 µM (active)
same,Potency,[12],0.562 µM (active)
O=c1cc(N2CCN(c3cccc(C(F)(F)F)c3)CC2)[nH]c(=O)n1C1CCCCC1,Potency,[1],inactive
same,Potency,[2],inactive
Clc1ccc(C2(c3ccc(-c4cn[nH]c4)cc3)CCNCC2)cc1,Potency,[1],12.6 µM (active)
same,Potency,[2],5.17 µM (active) and 7.42 µM (active)
same,Potency,[3],14.8 µM (active)
same,Potency,[4],4.18 µM (active)
same,Potency,[5],3.32 µM (active)
same,Potency,[6],5.26 µM (active)
same,Potency,[10],9.35 µM (active)
same,Potency,[12],15.8 µM (active)
COc1ccc(CC2c3cc(OC)c(OC)cc3CC[N+]2(C)CCC(=O)OCCCCCOC(=O)CC[N+]2(C)CCc3cc(OC)c(OC)cc3C2Cc2ccc(OC)c(OC)c2)cc1OC (stereo not drawn),Potency,[1],inactive
same,Potency,[2],18.6 µM (active)
same,Potency,[3],3.68 µM (active)
same,Potency,[4],4.63 µM (active)
same,Potency,[5],1.64 µM (active)
same,viability,[6],93.9% [at 5.15 µM]
same,viability,[7],106% [at 5.15 µM]
same,viability,[8],89.9% [at 5.15 µM]
same,activity (max response),[11],-11.7%
